Pol eta inh-1: DNA polymerase eta (human) inhibition; Q9Y253; recombinant Pol eta, fluorescent DNA replication assay; Potency, µM (titrated, usually from 114 µM), for the others: at the top dose activity change, negative = inhibition, hits mostly inhibitors; hit rate 1.2% among 390,000; also: potency is read from the fitted curve at half-maximal effect; % is scaled to controls: 0 for no effect and ±100 for the full control effect
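Pol eta at 10 nM preincubated with compounds 15 min at room temperature; reaction started with fluorescent substrate (50 nM final) and read kinetically at 0 and 10 min.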
POLB inh: inhibitors of human DNA polymerase beta | P06746 | Pol beta primer extension/strand displacement, fluorescence kinetic | Potency, µM (titrated, usually from 114 µM), for the others: at the top dose activity change, negative = inhibition, actives largely listed as inhibitors | hit rate 1.3% among 340,000 | AID 485314; also: potency is read from the fitted curve at half-maximal effect; % is scaled to controls: 0 for no effect and ±100 for the full control effect
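Pol beta (10 nM) and compounds were preincubated 15 min at room temperature, then 50 nM substrate (final) started primer extension/strand displacement. Reads were taken at 0 and 10 min; concentration-response data were fitted to a four-parameter Hill equation.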
Pol iota inh: inhibitors of human DNA polymerase iota. Q9UNA4. Pol iota fluorescent replication assay, 10 min. Potency, µM (highest dose often 115 µM), without a hit: at the top dose activity, negative = inhibition, most hits filed as inhibitors. hit rate 1% among 390,000. AID 588590; also: potency is read from the fitted curve at half-maximal effect
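Pol iota at 10 nM preincubated 15 min with compounds at room temperature; reaction started with fluorescent substrate, 50 nM final. Fluorescence read kinetically at 0 and 10 min; buffer-only wells as negative control.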
PI5P4K alpha inh: inhibitors of human PI5P4K alpha. P48426. PI5P4Kalpha enzyme, ADP-Glo luminescence, 60 min; hits give low values. max response, %. hit rate 1.2% among 330,000; active = max response of -50% or lower; inconclusive = between -30% and -50%; inactive = -30% or higher; also: value at the top dose of about 77 µM; % is scaled to controls: 0 for no effect and ±100 for the full control effect
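ADP-Glo luminescence end-point read after a 60 min room-temperature kinase reaction of PI5P4Kalpha plus substrate, initiated with ATP at 5 microM final. Buffer: 0.038 M HEPES pH 7.4, EGTA, 0.1% CHAPS, 5% DMSO.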
Pol kappa inh-1: blocks human DNA polymerase kappa activity. Q9UBT6. purified Pol kappa, fluorescent DNA synthesis assay, 10 min. Potency, µM (series often up to 107 µM), without a hit: top-dose activity, negative = inhibition, most hits filed as inhibitors. hit rate 0.53% among 400,000. AID 588579; also: potency is read from the fitted curve at half-maximal effect; % is scaled to controls: 0 for no effect and ±100 for the full control effect
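50 nM final substrate added after 15 min RT preincubation of 10 nM Pol kappa with compound; fluorescence read at 0 and 10 min.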
WRN helicase inh-1: WRN helicase (human) inhibition; Q14191; WRN helicase unwinding, fluorescent forked duplex, kinetic; Potency, µM (top dose mostly 114 µM), inactives show at the highest dose activity change, negative = inhibition, actives largely listed as inhibitors; hit rate 0.46% among 360,000; AID 651768; also: potency is read from the fitted curve at half-maximal effect; % is scaled to controls: 0 for no effect and ±100 for the full control effect; nearly all actives have a fitted effect of over 55% in size
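Screening of the MLSMR collection measured strand separation of a quenched forked DNA duplex (100 nM) by 20 nM WRN with 2 mM ATP, all final. Compounds were preincubated with enzyme 15 min at room temperature.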
TbPGK inh: blocks T. brucei phosphoglycerate kinase | hit rate 79% among 500 | Potency, µM (highest dose often 57.5 µM), for the others: at the top dose activity change, negative = inhibition, usual class: inhibitors | shares compounds with Pol kappa inh-1 | AID 686980 | TbPGK coupled GAPDH assay, Kinase-Glo luminescence; also: potency is read from the fitted curve at half-maximal effect; % is scaled to controls: 0 for no effect and ±100 for the full control effect; nearly all actives have a fitted effect of over 65% in size
POLI cherry-pick: Confirm cherry-picked inhibitors of human polymerase iota; shares compounds with Pol kappa inh-1; Pol iota primer extension, TAMRA/BHQ fluorescence; Potency, µM, usual class: inhibitors; hit rate 77% among 1,500; also: potency is read from the fitted curve at half-maximal effect
GALK confirm: confirmation of human galactokinase (GALK) inhibitors; purified GALK, Kinase-Glo ATP depletion luminescence; hit rate 70% among 150; Potency, µM (doses to about 115 µM), inactives show at the highest dose activity, negative = inhibition, most hits filed as inhibitors; AID 2015; shares compounds with Pol eta inh-1
Redox cycling: generates H2O2 by redox cycling, flagging GALK artifacts; hit rate 40% among 150; Potency, µM (doses to about 115 µM), for the others: top-dose activity change, negative = H2O2 signal, hits mostly inhibitors; shares compounds with Pol eta inh-1; AID 2035; Phenol red-HRP H2O2 redox cycling, absorbance 600 nm
HEK293 viability: HEK-293 cytotoxicity, GALK inhibitor secondary; Potency, µM (titrated, usually from 46.1 µM), without a hit: at the top dose activity change, negative = cytotoxicity, most hits filed as inhibitors; shares compounds with Pol eta inh-1; hit rate 10% among 170; HEK-293 viability, ATP luminescence (CellTiter-Glo), 24/48 h; also: potency is read from the fitted curve at half-maximal effect; % is scaled to controls: 0 for no effect and ±100 for the full control effect
Pol kappa inh-2: Pol kappa (human) inhibition, cherry-pick confirmation | shares compounds with Pol eta inh-1 | purified Pol-kappa, fluorescent strand-displacement substrate | Potency, µM, actives largely listed as inhibitors | hit rate 76% among 920 | AID 720501; also: potency is read from the fitted curve at half-maximal effect
Pol eta inh-2: confirmation of human DNA polymerase eta inhibitors; Pol eta primer extension, TAMRA/BHQ fluorescence, 10 min; Potency, µM, hits mostly inhibitors; shares compounds with Pol eta inh-1; hit rate 64% among 2,600; AID 720502; also: potency is read from the fitted curve at half-maximal effect
WRN helicase inh-2: WRN helicase inhibition, cherry-pick retest; shares compounds with WRN helicase inh-1; WRN helicase DNA unwinding, fluorescence kinetic; Potency, µM (highest dose often 57.1 µM), for inactives: at the top dose activity, negative = inhibition, most hits filed as inhibitors; hit rate 63% among 610; also: potency is read from the fitted curve at half-maximal effect; nearly all actives have a fitted effect of over 65% in size
TO DNA binding: counter-screen for WRN helicase inhibitors: DNA binding; thiazole orange DNA binding displacement, fluorescence; hit rate 10% among 610; Potency, µM (top dose mostly 57.1 µM), for the others: at the top dose activity change, negative = inhibition, most hits filed as inhibitors; shares compounds with WRN helicase inh-1; AID 720499;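 also: drop in dye fluorescence marks compound binding to DNA; potency is read from the fitted curve at half-maximal effect; % is scaled to controls: 0 for no effect and ±100 for the full control effect; nearly all actives have a fitted effect of over 60% in size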
BLM counter: BLM helicase inhibition, WRN selectivity check. Potency, µM (doses to about 57.1 µM), inactives show at the top dose activity change, negative = inhibition, actives largely listed as inhibitors. hit rate 60% among 610. shares compounds with WRN helicase inh-1. Recombinant BLM helicase DNA unwinding, red fluorescence; also: potency is read from the fitted curve at half-maximal effect; nearly all actives have a fitted effect of over 60% in size
Target sequence (P54132 whole entry, looked up): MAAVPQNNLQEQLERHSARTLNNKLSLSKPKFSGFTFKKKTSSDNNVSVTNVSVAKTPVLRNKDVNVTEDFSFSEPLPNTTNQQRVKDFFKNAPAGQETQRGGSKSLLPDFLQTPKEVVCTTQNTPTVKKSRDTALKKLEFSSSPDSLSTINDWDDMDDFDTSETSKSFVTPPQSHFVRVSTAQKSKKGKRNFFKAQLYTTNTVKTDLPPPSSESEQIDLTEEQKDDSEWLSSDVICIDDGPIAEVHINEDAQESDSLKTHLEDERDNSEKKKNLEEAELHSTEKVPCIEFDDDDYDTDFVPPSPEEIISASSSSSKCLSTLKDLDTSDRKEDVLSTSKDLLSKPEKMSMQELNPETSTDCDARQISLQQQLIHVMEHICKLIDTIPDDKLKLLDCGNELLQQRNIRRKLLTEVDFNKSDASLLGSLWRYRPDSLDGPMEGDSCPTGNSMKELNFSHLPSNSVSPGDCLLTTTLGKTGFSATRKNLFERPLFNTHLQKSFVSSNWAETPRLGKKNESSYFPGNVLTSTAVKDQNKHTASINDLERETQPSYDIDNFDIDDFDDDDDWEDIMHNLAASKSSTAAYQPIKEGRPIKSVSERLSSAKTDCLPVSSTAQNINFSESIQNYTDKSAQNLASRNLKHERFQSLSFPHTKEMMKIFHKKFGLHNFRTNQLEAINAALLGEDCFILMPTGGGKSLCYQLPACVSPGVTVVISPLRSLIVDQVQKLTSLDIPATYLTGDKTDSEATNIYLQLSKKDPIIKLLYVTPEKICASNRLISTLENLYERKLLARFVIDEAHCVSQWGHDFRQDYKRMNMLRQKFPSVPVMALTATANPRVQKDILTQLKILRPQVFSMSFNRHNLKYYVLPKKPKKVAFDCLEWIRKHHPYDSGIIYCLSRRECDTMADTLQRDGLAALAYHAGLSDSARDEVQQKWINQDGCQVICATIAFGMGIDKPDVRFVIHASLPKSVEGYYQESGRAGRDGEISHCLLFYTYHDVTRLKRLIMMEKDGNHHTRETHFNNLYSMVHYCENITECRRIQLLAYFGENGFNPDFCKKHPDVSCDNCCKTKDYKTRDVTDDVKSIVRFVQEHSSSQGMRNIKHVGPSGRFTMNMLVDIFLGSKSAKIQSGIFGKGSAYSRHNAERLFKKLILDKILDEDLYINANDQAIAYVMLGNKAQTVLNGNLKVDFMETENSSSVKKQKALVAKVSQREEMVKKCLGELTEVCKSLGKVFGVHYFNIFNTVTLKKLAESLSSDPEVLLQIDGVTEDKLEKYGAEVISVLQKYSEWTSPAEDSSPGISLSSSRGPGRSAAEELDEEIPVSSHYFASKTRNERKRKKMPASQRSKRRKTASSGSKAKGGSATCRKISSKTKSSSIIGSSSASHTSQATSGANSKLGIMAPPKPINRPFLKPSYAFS
Numbers without * were called inactive; [ ] = another dose, or the depositor's remark. In the library only some 2.8% were active in any assay of this set; here they are far more common. Unless noted, calls follow the shape of the dose curve; as a rule, active = well fitted curve in the direction sought with a large enough effect; inconclusive = small, poorly fitted or top-dose-only effect, or another doubt; inactive = no such curve, though single readings can be large; an effect the other way counts as inactive or inconclusive.

How did O=C1CC23c4ccccc4N4C(=O)CC5OCC=C6CN1C2CC6C5C43 (centres undefined) do in these assays?
Pol eta inh-1: -16.5%; Pol iota inh: 16.7%; PI5P4K alpha inh: -0.6; Pol kappa inh-1: -0.1%; WRN helicase inh-1: 8.4%

What do the screens show for `O=c1c(O)c(-c2ccc(O)c(O)c2)oc2cc(O)cc(O)c12`?
Pol eta inh-1: 0.708µM*; POLB inh: 0.199µM*; Pol iota inh: 0.562µM*; PI5P4K alpha inh: -83.6*; Pol kappa inh-1: 0.947µM*; WRN helicase inh-1: inconclusive; TbPGK inh: inconclusive; POLI cherry-pick: 15*; GALK confirm: 42.1µM*; Redox cycling: -2.3%; HEK293 viability: inconclusive; Pol kappa inh-2: 2.99*; Pol eta inh-2: 12*; WRN helicase inh-2: 1.21µM*; TO DNA binding: inconclusive; BLM counter: 1.08µM*

Results for C=CCC1(CC)C(=O)NC(=S)NC1=O ?
Pol eta inh-1: -10.2%; Pol iota inh: 10.0%; PI5P4K alpha inh: -1.5; Pol kappa inh-1: -12.5%; WRN helicase inh-1: -3.2%

What do the screens show for `O=C(Nc1ccc2oc(-c3cccnc3)nc2c1)c1ccc(-c2cccc(Cl)c2)o1`?
Pol eta inh-1: 70.8µM*; POLB inh: inconclusive; Pol iota inh: -7.1%; Pol kappa inh-1: -17.2%; POLI cherry-pick: 42.3*; Pol eta inh-2: 75.7*; WRN helicase inh-2: 19.2µM*; TO DNA binding: 13.7%; BLM counter: 6.81µM*

Results for Cc1ccc2c(c1)Cc1c(C(=O)NN3CCCCC3)nn(-c3ccc(Cl)cc3Cl)c1-2 ?
Pol kappa inh-1: 3.8%[60.1 µM]

What do the screens show for `CC(Cc1ccc(O)cc1)NCC(O)c1ccc(O)c(O)c1` (centres undefined)?
Pol eta inh-1: 3.98µM*; PI5P4K alpha inh: -58.8*; WRN helicase inh-1: 25.1µM*; POLI cherry-pick: 15*; Pol kappa inh-2: 3.36*; Pol eta inh-2: 12*; WRN helicase inh-2: 13.6µM*; TO DNA binding: -6.1%; BLM counter: 6.07µM*

How did S=C1CN=C(c2ccccc2Cl)c2cc(Cl)ccc2N1 do in these assays?
Pol eta inh-1: -30.7%; POLB inh: -24.9%; Pol iota inh: 74.7%; PI5P4K alpha inh: 0.7; Pol kappa inh-1: -7.4%; WRN helicase inh-1: -8.5%

Results for CC(Cc1ccc(OCC(=O)O)cc1)NCC(O)c1cccc(Cl)c1 (centres undefined) ?
Pol eta inh-1: -3.9%[57.1 µM]; POLB inh: 12.2%[57.1 µM]; Pol iota inh: 11.9%[58.9 µM]; Pol kappa inh-1: -3.9%[60.1 µM]

Results for N/C(=N\N=C/c1ccc(-c2ccc(O)c(C(=O)O)c2)o1)N[N+](=O)[O-] ?
Pol eta inh-1: 4.47µM*; POLB inh: 3.55µM*; Pol iota inh: 3.55µM*; Pol kappa inh-1: 8.91µM*; WRN helicase inh-1: 25.1µM*; TbPGK inh: 6.51µM*; POLI cherry-pick: 2.99*; Pol kappa inh-2: 2.99*; Pol eta inh-2: 4.26*; WRN helicase inh-2: 7.64µM*; TO DNA binding: inconclusive; BLM counter: 6.81µM*

Results for O=C1CC2OCC=C3CN4CC[C@]56c7ccccc7N1C5C2[C@H]3C[C@H]46 (some centres undefined) ?
Pol kappa inh-1: 8.6%[19.4 µM]

Screens from PubChem BioAssay.
